This passage reports Potency and z-score results from PubChem BioAssay (NCATS).

A short description of the test: qHTS for identification of novel therapeutic agents for treatment of microphthalmiaassociated transcription factor (MiT) renal cell carcinoma (RCC) (AID 1963991). The note with it: CellTiter-Glo, 48 h; for Potency: active = Z-AUC below -0.8 in all three lines; for z-score: stronger effect = lower value. From the text: PI: Marston Linehan Ph.D.
Urologic Oncology Branch, Center for Cancer Research (CCR)
National Cancer Institute (NCI), National Institute of Health (NIH), Bethesda, Maryland
MiT-Renal Cell Carcinoma (RCC) is characterized by genomic translocations involving microphthalmia-associated transcription factor (MiT) family members TFE3, TFEB, or MITF. MiT-RCC represents a specific subtype of sporadic RCC that is predominantly seen in young patients and can present with heterogeneous histological features making diagnosis challenging. Moreover, the disease biology of this aggressive cancer is poorly understood and there is no accepted standard of care therapy for patients with advanced disease. Tumor-derived cell lines have been established from human TFE3-RCC providing useful models for preclinical studies. TFE3-RCC tumor derived cell lines and their tissues of origin were characterized by IHC and gene expression analyses. An unbiased high-throughput drug screen was performed to identify novel therapeutic agents for treatment of MiT-RCC. Potential therapeutic candidates were validated in in vitro and in vivo preclinical studies. Mechanistic assays were conducted to confirm the on-target effects of drugs. The results of a high-throughput small molecule drug screen utilizing three TFE3-RCC tumor-derived cell lines identified five classes of agents with potential pharmacological efficacy, including inhibitors of phosphoinositide-3-kinase (PI3K) and mechanistic target of rapamycin (mTOR), and several additional agents, including the transcription inhibitor Mithramycin A. Upregulation of the cell surface marker GPNMB, a specific MiT transcriptional target, was confirmed in TFE3-RCC and evaluated as a therapeutic target using the GPNMB-targeted antibody-drug conjugate CDX-011. […] The results of the high-throughput drug screen and validation studies in TFE3-RCC tumor-derived cell lines have provided in vitro and in vivo preclinical data supporting the efficacy of the PI3K/mTOR inhibitor.
SEQUENCE No. (e.g., 1, 2, 3, etc.); […] (e.g., Cells, Incubation, Reagent, etc.); VALUE; DESCRIPTION.
1; Cells; 3 uL; white, solid-bottom Grenier assay plate.
2; Compounds; 23 nL; Kalypsis pin-tool (Wako USA).
3; Incubation; 48 hr; 37 C, 5% CO2, 95% humidity.
4; Reagent; 3 uL; CellTiter-Glo reagent (Promega).
5; Incubation; 15 min; room temperature.
6; Detection; Luminescence; ViewLux plate reader (PerkinElmer).
NOTES (numbers refer to Sequence numbers above)
1. Quantitative high-throughput screening (qHTS) of 1912 pharmacologically defined small molecule compounds was conducted on three TFE3-fusion cell lines bearing three different fusion partners (UOK109, UOK124, UOK145). Briefly, 500 cells in complete growth media were plated into white, solid-bottom, 1536-well tissue culture treated plates (Grenier Cat. 789173-F) using a Multidrop Combi cassette dispenser.
2. Twenty-three nanoliter of 1912 pharmacologically defined small molecule compounds of the NCATS Mechanism Interrogation PlatE (MIPE) version 4.0 were added to each assay plate using a Pintool Dispenser (Wako) equipped with 1536 pin head.
3. Plates were covered with stainless steel gasketed lids and incubated for 48 hours at standard cell culture conditions.
4. Viability was assessed by adding 3uL of CellTiter-Glo detection reagent (Promega).
5. Plates were covered with gasket lids and incubated for 15 minutes at room temperature.
6. Luminescence was measured on a ViewLux plate reader (PerkinElmer). Post-screen data processing used DMSO controls as 100% viability and empty wells as 0% viability and dose response curve fitting was done for all 11 concentrations for each compound.

Setting [1] is: TFE3-RCC UOK109 viability, measured here: UOK109 Z-AUC.
The mark [2] stands for this setting: TFE3-RCC viability, measured here: UOK124 Z-AUC.
The mark [3] stands for this setting: TFE3-RCC viability, measured here: UOK145 Z-AUC.

Records with an inconclusive call do not appear. Activity calls are given as the source filed them.
Potency is the fitted concentration of half-maximal effect.

Turning to `CCOc1ccc(Nc2nc(-c3c(C)nc4ccccn34)cs2)cc1`, the Potency (TFE3-RCC UOK109 viability) was 2.35 nM (active). Besides, the z-score was -1.91 under setting [1], -2.79 under setting [2] and -1.17 under setting [3].

As to `CC(C)n1nc(-c2ccc3oc(N)nc3c2)c2c(N)ncnc21`, under “TFE3-RCC UOK109 viability”, the Potency was 37.2 nM (active). For the same compound, the z-score is -2.39 under setting [1], -2.58 under setting [2] and -3.7 under setting [3].

In the case of `COc1ccc(-c2nc(N3CCOCC3)c3sc(CN(C)c4ncc(C(=O)NO)cn4)cc3n2)cn1`, the Potency (TFE3-RCC UOK109 viability) was 26.4 nM (active). Besides, the z-score runs as follows: under setting [1], -3.18; under setting [2], -4.67; under setting [3], -3.65.

`Cc1cnc(C(=O)O)c[n+]1[O-]` had a z-score under setting [1] of 1.58, a z-score under setting [2] of 0.716 and a z-score under setting [3] of 0.578.

`CC(=Cc1ccccc1)C=C1SC(=S)N(CC(=O)O)C1=O`: the z-score was determined as 1.2 under setting [1], 1.04 under setting [2] and 0.683 under setting [3].

In the case of `C[C@H]1[C@H](NC(=O)C(=NOC(C)(C)C(=O)O)c2csc(N)n2)C(=O)N1S(=O)(=O)O`, the z-score amounted to 1.25 under setting [1], 0.648 under setting [2] and 1.65 under setting [3].

With `C[C@@H]1CCN(C(=O)CC#N)C[C@H]1N(C)c1ncnc2[nH]ccc12`, the z-score runs as follows: under setting [1], -0.116; under setting [2], 0.39; under setting [3], -0.115.

For the compound `O=C(CCc1ccc(O)cc1)c1c(O)cc(O)cc1O[C@@H]1O[C@H](CO)[C@H](O)[C@H](O)[C@H]1O`, the z-score is -0.101 under setting [1], 0.0784 under setting [2] and -0.273 under setting [3].

`CNC(=O)c1ccc2cc(C3(O)CCn4cncc43)ccc2c1` (configuration not stated): the z-score reads like this: under setting [1], 0.41; under setting [2], 0.546; under setting [3], 0.539.

In the case of `OC[C@H]1O[C@@H](n2cnc3c2NC=NC[C@@H]3O)C[C@H]1O`, the z-score reads like this: under setting [1], 0.518; under setting [2], 0.532; under setting [3], 0.196.

As for `CN(C)c1cc(NC(=O)CNC(C)(C)C)c(O)c2c1C[C@@H]1C[C@H]3[C@H](N(C)C)C(=O)C(C(N)=O)=C(O)[C@@]3(O)C(=O)C1=C2O`, the z-score by setting is: under setting [1], 1.85; under setting [2], 0.166; under setting [3], 0.881.

Take `CC1CCC(C(=O)N(c2cc(C#CC(C)(C)C)sc2C(=O)O)C2CCC(O)CC2)CC1` (configuration not stated): the z-score was found to be 1.18 under setting [1], 1.68 under setting [2] and 0.196 under setting [3].

As for `CCOC(=O)O[C@]1(C(=O)OCCl)CC[C@@H]2[C@H]3CCC4=CC(=O)C=C[C@]4(C)[C@@H]3[C@@H](O)C[C@@]21C`, the z-score runs as follows: under setting [1], 0.509; under setting [2], 0.837; under setting [3], 2.11.
